# Measurements from paper PMC5540273 (PLoS ONE, 2017).
# Test system: CDK5
# Conditions: concentration: 1 μM, replicates: in singlicate; n = 1
# 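Also: KINOMEscan kinase panel screen.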
row,SMILES,%Inh
1,COc1ccc(Nc2nccc(N3CCC(NC(=O)c4cc5ccccc5s4)C3)n2)cc1 (stereo not drawn) [GSK1379738],0%
2,Cc1ccc(-c2nc(Nc3ccncc3)c3ccccc3n2)s1 [GSK189015],100%
3,Cn1cncc1C(=O)NC1CCN(c2ccnc(Nc3ccc(F)cc3)n2)C1 (stereo not drawn) [GSK1379717],0%
4,COc1ccc(Nc2nccc(N3CCC(NC(=O)C(C)c4ccc(Cl)cc4)C3)n2)cc1 (stereo not drawn) [GSK1379735],0%
5,COc1nccc(-c2c(-c3ccc(F)cc3)ncn2CCCN2CCOCC2)n1 [SB-282852],0%
6,Cc1ccccc1Cn1ccn2c(=O)cc(N3CCOCC3)nc12 [GSK2269905],0%
7,CS(=O)(=O)CCNCc1nc(-c2ccc3ncnc(Nc4ccc5c(cnn5Cc5ccccc5)c4)c3c2)cs1.Cl.Cl [GW569716],18%
8,O=C1NC(=O)C(c2ccc(Cl)cc2)=C1Nc1ccc(O)cc1 [SB-340867],0%
9,Cc1cccc2c(-c3ccncn3)c(-c3ccc(F)cc3)nn12 [GW515532],0%
10,Cn1cncc1-c1cc2c(Nc3ccc(OCc4ccccc4)cc3)ncnc2cn1 [GW281179],0%
11,CCn1c(-c2ccccc2)nc2cnccc21 [SB-733416],0%
12,Nc1ncnc2occ(-c3ccc4c(c3)CCN4C(=O)Cc3cc(F)ccc3F)c12 [GSK2645446],0%
13,c1ccc(-c2ccnc3[nH]ccc23)cc1 [SB-693578],0%
14,O=C(Nc1n[nH]c2cc(-c3ccsc3)ccc12)C1CC1 [SB-732932],14%
15,COc1ccc(Nc2nccc(NCCNC(=O)Nc3cc(C)ccc3C)n2)cc1 [GSK1379899],0%
16,Cc1ccc(NC(=O)Nc2ccccc2F)cc1-c1ccc(C(=O)Nc2ccncc2)cc1 [GSK1398477],5%
17,Cl.Cl.Cl.N#Cc1ccc(CCNc2nccc(-c3cccc(CN4CCNCC4)c3)n2)cc1 [GSK2137462],0%
18,O=C1NC(=O)C(c2ccc(Cl)cc2)=C1Nc1cccc(Cl)c1 [SB-317651],0%

row,SMILES,%Inh
1,Cc1ccccc1-c1cc(-c2c[nH]nc2-c2ccccn2)ccn1 [GW680061],0%
2,Fc1ccc(-c2nc3n(c2-c2ccncc2)CCS3)cc1 [GI98581],6%
3,CC(C)c1ccc(O)cc1Nc1ccnc2ccc(C(F)(F)F)cc12 [GW482059],0%
4,CC(=O)c1cccc(NC(=O)NC2CCN(c3ccnc(Nc4ccc(F)cc4)n3)C2)c1 (stereo not drawn) [GSK1379710],0%
5,Cc1nccc(-c2c(-c3ccc(F)cc3)ncn2CCCN2CCOCC2)n1.Cl [SB-282975],3%
6,O=C(Nc1n[nH]c2nc(-c3ccco3)c(Br)cc12)C1CCN(Cc2ccccc2)C1.O=C(O)[C@H](O)[C@@H](O)C(=O)O (stereo not drawn) [SB-742034],8%
7,O=c1cc(N2CCOCC2)nc2n(Cc3cccc(Cl)c3Cl)c3ccccc3n12 [GSK2299009],16%
8,Cn1cnc2c(N)ncnc21 [SKF-97623],0%
9,CNCc1ccc2nc(NC(=O)c3ccc(C(C)(C)C)cc3)cn2c1,0%
10,COc1ccc(CSc2nnc(-c3ccc4nccn4c3)o2)cc1C(F)(F)F,10%
11,O=C(Nc1n[nH]c2nc(-c3cccs3)c(Br)cc12)C1CCCC1 [SB-743341],24%
12,Nc1nccc(-c2c(-c3ccc(F)cc3)ncn2C2CCN(Cc3ccccc3)CC2)n1 [SB-219980],16%
13,Cc1ccc(NC(=O)Nc2ccc(Cl)c(C(F)(F)F)c2)cc1-c1ccc(C(=O)Nc2ccncc2)cc1 [GSK1398470],0%
14,COc1ccc(CSc2nnc(-c3ccc4c(c3)CCO4)o2)cc1,0%
15,NS(=O)(=O)c1cccc(N/C=C2\C(=O)Nc3ccc(S(=O)(=O)Cc4c(Cl)cccc4Cl)cc32)c1 [GSK398099],0%
16,CNc1nc(-c2ccc3c(N)n[nH]c3c2)cc(N2C[C@@H](C(=O)NC3CCCCC3)OC[C@H]2C)n1 [GSK2375584],0%
17,CS(=O)(=O)Cc1ccc(Nc2nccc(-c3c(-c4cccc(NC(=O)C5CCCCC5)c4)nn4ncccc34)n2)cc1 [GSK350559],4%
18,COC(=O)c1cccc(NC(=O)NC2CCN(c3ccnc(Nc4ccc(OC)cc4)n3)C2)c1 (stereo not drawn) [GSK1379746],0%
